SW480 rerep: inducers of DNA re-replication in SW480 colon cancer cells; SW480 DNA re-replication, Hoechst DNA content imaging, 48 h; Potency, µM (doses to about 46.1 µM), for inactives: at the top dose re-replication activation, actives largely listed as activators; 1.8% of 340,000 active; AID 624297; also: % of control where 0% means no effect; nearly all actives have a fitted effect of over 55% in size
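Per well, 250 cells were exposed to pinned compound for 48 hr. Nuclear DNA was visualised with Hoechst (40 min, 37 C) and total object intensity recorded by fluorescence scanning.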
HT1080-NT tox: kills 2HG-producing HT-1080-NT fibrosarcoma cells; Potency, µM (top dose mostly 46.1 µM), for inactives: at the highest dose activity, negative = less viability, hits mostly cytotoxic; 1.6% of 360,000 active; HT-1080-NT fibrosarcoma viability, CellTiter-Glo ATP luminescence, 48 h;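 also: NT is the 2HG producing partner of a matched IDH1 knockdown line; 0% = DMSO-treated cells and -100% = media-only wells without cells; nearly all actives have a fitted effect of over 55% in size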
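Toxicity toward the 2HG-producing NT line was scored as %Activity, normalised to DMSO and no-cell wells, from CellTiter-Glo luminescence after 48 hours' treatment.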
HT1080 IDH1KD tx: kills HT-1080 cells with IDH1 knockdown | Potency, µM (doses to about 46.1 µM), for inactives: top-dose activity, negative = toxicity, hits mostly cytotoxic | HT-1080 IDH1 knockdown viability, ATP luminescence, 48 h | AID 686971 | 2% of 360,000 active;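 also: 0% = DMSO wells and -100% = cell-free medium wells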
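Luminescent ATP read-out (CellTiter-Glo, 10 min at room temperature) after 48 h compound exposure at 37 °C gave viability of IDH1-knockdown HT-1080 cells. Activity was normalised to DMSO and cell-free wells, then fitted as concentration-response curves.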
KB-V1 MDR tox: kills drug-selected multidrug resistant KB-V1 cells. KB-V1 MDR cells viability, CellTiter-Glo, 72 h. Potency, µM (top dose mostly 46.1 µM), usual class: cytotoxic. 3.4% of 400,000 active; also: % is scaled to controls: 0 for no effect and ±100 for the full control effect; nearly all actives have a fitted effect of over 60% in size
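Drug-selected KB-V1 cells, grown in DMEM lacking phenol red with 10% FBS, receive compound titrations; after three days at 37 degrees C, surviving cell ATP is quantified by CellTiter-Glo luminescence and responses normalized and curve-fitted.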
KB-3-1 tox: KB-3-1 parental cell cytotoxicity. KB-3-1 viability, CellTiter-Glo ATP luminescence, 72 h. Potency, µM (titrated, usually from 46.1 µM), most hits filed as cytotoxic. 1.4% of 400,000 active. AID 1347075; also: % is scaled to controls: 0 for no effect and ±100 for the full control effect; nearly all actives have a fitted effect of over 60% in size
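Luminescent ATP read-out (CellTiter-Glo) measures survival of drug-naive KB-3-1 cells after 72 h compound exposure at 37 °C. Titration series was screened from lowest to highest concentration, with DMSO vehicle plates as background controls.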
MCF10A rereplic: inducers of DNA re-replication in MCF 10A breast cells; MCF 10A DNA re-replication, Hoechst nuclear intensity, 48 h; Potency, µM (top dose mostly 46.1 µM), for the others: at the top dose activity, positive = re-replication, most hits filed as activators; 2.9% of 350,000 active; AID 624296; also: % of control where 0% means no effect; nearly all actives have a fitted effect of over 50% in size
* marks the source's active call; other numbers are inactive results; i = inactive; ? = inconclusive; · = not tested or not shown; [ ] = dose if it differs, or a comment. Compounds with a hit are over-represented: about 8% of the library has one in this group of screens. Calls follow the shape of the dose curve; as a rule, active = well fitted curve in the direction sought with a large enough effect; inconclusive = small, poorly fitted or top-dose-only effect, or another doubt; inactive = no such curve, though single readings can be large; an effect the other way counts as inactive or inconclusive. Potency is read from the fitted curve at half-maximal effect.

SMILES | SW480 rerep | HT1080-NT tox | HT1080 IDH1KD tx | KB-V1 MDR tox | KB-3-1 tox | MCF10A rereplic
O=C(Cn1c(=O)c(=O)n(Cc2ccccc2)c2ccc(Cl)cc21)Nc1ccc(F)cc1F | 1% | -10% | ? | i | ? | -1%
COc1cc2c(c(OC)c1CC=C(C)C)C[C@H](c1ccc(O)cc1O)CO2 | 2% | 0% | -8% | i | i | 16µM*
CCc1ccc(NC(=S)NC2CC3CCCC(C2)N3Cc2ccccc2)cc1 (stereo not given) | -82% | -8% | -5% | i | i | ?
Cc1ncsc1C(=O)NCc1ccc(N2CCCC2=O)cc1 | -4% | 6% | 1% | 16µM* | i | -1%
CN1CCc2c(sc3nc(SCC(=O)N4CCOCC4)n(-c4ccc(Cl)cc4)c(=O)c23)C1 | 8.2µM* | -7% | -2% | i | i | 5%
Cc1cccn2c(=O)c(/C=C(\C#N)C(N)=O)c(N3CCN(c4cccc(Cl)c4)CC3)nc12 | -25% | -28% | ? | i | i | 9%
c1ccc2c(c1)oc1c(-c3ccc4nccn4c3)cccc12 | · | ? | ? | ? | i | ·
Cc1cccc(NC(=O)C(=O)NCCc2csc(-c3ccc(F)cc3)n2)c1C | · | · | · | i | i | ·
O=C(COC(=O)CNS(=O)(=O)c1c(F)cccc1F)NC(=O)NC1CCCCC1 | -21% | 18% | 0% | i | ? | -3%
CN(C)S(=O)(=O)c1cccc(COC(=O)c2cc([N+](=O)[O-])ccc2N2CCOCC2)c1 | ? | -28% | ? | ? | i | ?
O=C1c2ccccc2C(=O)N1CC(O)Cn1nnc2ccccc21 (stereo not given) | -22% | -1% | 4% | i | i | 8%
CN(C)CCCN(C(=O)c1ccc2c(c1)CCCC2)c1nc2ccc(Cl)cc2s1 | ? | ? | ? | 10µM* | ? | ?
Cc1cccc(C)c1-n1ncc(C(=O)NC2CCCC2)c1C1CCN(C(=O)OC(C)(C)C)CC1 | · | · | · | i | i | ·
Cc1nc(-c2ccccn2)sc1C(=O)Nc1ccc(Cl)c(Cl)c1 | 0% | -8% | 1% | 18µM* | i | 6%
Cc1ccc(-n2nnnc2SCC(=O)N2CCc3ccccc3C2)c(C)c1 | 9% | 6% | 1% | 7.3µM* | i | -3%
CN(CC(=O)NCc1ccccc1Cl)S(=O)(=O)c1ccc2c(c1)c(=O)n(C)c(=O)n2C | · | · | · | i | i | ·
CCC(=O)N1CCN(c2ccc(Cl)cc2NC(=O)c2ccc3c(c2)OCCO3)CC1 | -3% | -1% | -10% | 5.2µM* | i | 7%
Cc1ccnc(NC(=S)N2CCN(c3ccc(N)cc3)CC2)c1 | · | · | · | i | i | ·
FC(F)(F)c1cnc(N2CCCN(C(=S)Nc3ccccc3)CC2)c(Cl)c1 | ? | ? | 23µM* | ? | i | ?
Cn1c(N2CCOCC2)c(/C=N/O)c2ccccc21 | -3% | -9% | 8% | i | i | -5%
Cc1ccc(NC(=O)CN(C)C(=O)Cc2ccc(Cl)c(Cl)c2)cc1 | 27% | -15% | ? | i | i | 6%
Cc1ccc(S(=O)(=O)Nc2nc3ccccc3nc2Nc2cccc(S(=O)(=O)N3CCCC3)c2)cc1 | ? | -23% | -26% | ? | ? | 21µM*
c1ccc(Nc2c(-c3c[nH]c4ccccc34)nc3ccccn23)cc1 | · | · | · | i | i | ·
COc1ccc(Cl)cc1NC(=O)CN(C)C(=O)c1cc2c(s1)CCCC2 | 18µM* | -8% | -20% | 13µM* | ? | ?
CC(=O)Nc1nonc1-c1nnc(SCc2ccc(F)cc2Cl)n1C | · | · | · | i | i | ·
SMILES | SW480 rerep | HT1080-NT tox | HT1080 IDH1KD tx | KB-V1 MDR tox | KB-3-1 tox | MCF10A rereplic
CC1CCN(CC(=O)Nc2ccccc2Sc2ccccc2)CC1 | ? | -24% | -22% | i | i | 15µM*
O=C(c1[nH]c(C(F)(F)F)nc1-c1ccccc1)N1CCN(c2ncccn2)CC1 | · | -29% | ? | ? | ? | ·
O=C(CCNS(=O)(=O)c1ccccc1F)N1CCN(C(c2ccccc2)c2ccccc2)CC1 | ? | -22% | -25% | 8.2µM* | ? | ?
CC(C)=CCCC(C)CCO (stereo not given) | -12% | 5% | -1% | i | i | 13%
CC1CCN(S(=O)(=O)c2cc(C(=O)N3CCN(c4cccc(Cl)c4)CC3)n(C)c2)CC1 | · | · | · | i | 16µM* | ·
COc1ccc(/C=N/Nc2nc3ccccc3s2)cc1O | -4% | -15% | -18% | ? | i | 15%
Cc1cccc(NC(=O)c2nc[nH]c2C(=O)NCCCCCNC(=O)OC(C)(C)C)c1 | ? | 26µM* | ? | ? | ? | -3%
CCN(C(=O)CSc1nc(-c2ccccc2)no1)c1cccc(C)c1 | · | · | · | i | 6.5µM* | ·
CCOC(=O)[C@]12CCCC=C1N(Cc1ccccc1)C(=O)[C@H](CC(=O)NCc1cccc(C(F)(F)F)c1)C2 | · | 29µM* | ? | ? | i | ·
COc1ccc(C(=O)c2cn(Cc3ccccc3)c3ccccc3c2=O)cc1OC | · | · | · | i | i | ·
O=C(COC(=O)Cc1cccs1)NCC(=O)Nc1ccc(F)cc1 | 8% | 4% | -1% | i | ? | -3%
CCC1=NN(S(=O)(=O)c2ccc(C)cc2)C(O)(C(F)(F)F)C1 (stereo not given) | -5% | ? | 25% | i | i | -7%
Cc1cc[n+]2cc(-c3cccc([N+](=O)[O-])c3)c(-c3cccc([N+](=O)[O-])c3)cc2c1 | 2.6µM* | 1% | 3% | i | i | -2%
CCOC(=O)C1(CCOC)CCCCC1=O (stereo not given) | · | 4% | 5% | i | i | ·
c1cncc(-c2nc(N3CCCCCC3)c3ccccc3n2)c1 | -7% | -8% | -13% | 4.1µM* | i | 6%
CCOc1ccc2c(c1)C(C)=CC(C)(C)N2C(=O)Nc1ccccc1F | 4% | 5% | 25% | i | i | ?
CC(C)N(C(=O)Cn1c(-c2ccccc2Cl)nc2ccccc21)c1ccccc1 | -80% | -3% | 0% | 10µM* | i | -23%
CC(C)(C)c1ccc(C(=O)NC(=S)NNC(=O)c2cccs2)cc1 | 69% | ? | ? | ? | 2.6µM* | ?
CCc1ccc(-n2c(C)nnc2SCc2nc(-c3ccc(OC)cc3)no2)cc1 | · | · | · | i | i | ·
O=C1NC(=S)S/C1=C\c1ccc(SCc2ccco2)o1 | -2% | -8% | -6% | ? | i | -10%
CCCn1c(NC(=O)c2cccc(S(=O)(=O)N3CCCC3)c2)nc2ccccc21 | ? | ? | ? | 16µM* | 16µM* | 18µM*

Assay outcomes as filed in PubChem BioAssay.
